{"source": "PubChem BioAssay AID493201", "about": "(National Center for Advancing Translational Sciences (NCATS), 2011)", "note": "Results filed as inconclusive are left out. Values without a mark were called inactive. Active and inactive are the calls of the source. Calls follow the shape of the dose curve; as a rule, active = well fitted activation curve with a large enough effect; inconclusive = small, poorly fitted or top-dose-only effect; inactive = no such curve, though single readings can be large or run the other way. Potency is read from the fitted curve at half-maximal effect.", "data": [{"assay": "qHTS Assay for Identifying a Potential Treatment of Ataxia-Telangiectasia: Secondary assay (no NCS) hit validation;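 also: phosphorylated KAP1 signal as a proxy for ATM-like kinase activity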; as to activation: 0% is about no effect", "settings": "A-T patient fibroblasts, AlphaLISA, no DNA damage added, 90 min; series mostly up to 76.9 µM; activation: at the top concentration", "text": "NIH Chemical Genomics Center [NCGC]\nNIH Molecular Libraries Probe Centers Network [MLPCN]\nAssay Submitter (PI): Wei Zheng and Yosef Shiloh\nAtaxia-telangiectasia (A-T) is a devastating and progressive disease for which, there is no cure. Although A-T is a multisystem disease, it is stereotyped characterized by its neurological symptoms such as truncal ataxia, due to cerebellar cortical degeneration of the Purkinje and granule cells. Other symptoms of A-T are telangiectasias (dilated blood vessels), primary immunodeficiency, marked sensitivity to ionizing radiation (IR), chromosomal instability and predisposition to cancer.\nThe underlying genetic cause of A-T is null mutations in the ATM (A-T mutated) gene. ATM is a nuclear serine/threonine kinase that functions as a master regulator of the cellular responses to double strand breaks (DSBs) in the DNA. Upon activation by DSBs, ATM phosphorylates a plethora of downstream targets, including KAP-1 on […]. KAP-1 phosphorylation occurs shortly in response to DSBs and mediates global chromatin relaxation, which facilitates DSB repair. To screen for small molecules that will compensate for the loss of ATM in cells derived from A-T patients, we monitored KAP-1 phosphorylation as a readout for ATM-like activity using an AlphaLISA assay. This secondary assay omits NCS, which creates double-stranded DNA breaks.\nStep,Parameter,Value,Description\n1. Cell Plating, 3 ul, 500 cells/well in OPTI-MEM, 1% FBS, 1% Pen/Strep\n3. Library compounds, 23 nl, 76.7 - 0.61uM dilution series final concentration\n4. Incubation, 60 min, 37C, 5% CO2, 95% humidity\n6. Incubation, 30 min, 37C, 5% CO2, 95% humidity\n7. Reagent, 1 ul, Premixed detection reagents and lysis buffer\n8. Reagent, 1 ul, 0.6% Antifoam A\n9. Incubation, 6 hr, 25C, 95% humidity\n10. Readout, EnVision, EnVision plate reader. AlphaScreen 1536-well protocol\nCells were plated using medium-binding white solid-bottom tissue culture treated Kalypsys plates. Multidrop dispense of 3 uL of F2112 (hTERT immortalized A-T patient fibroblast cells). Detection reagent and lysis buffer was 3.75nM Rab-a-pKAP1 antibody bound to 75 ng/ul AlphaScreen SA donor bead, 3.75 nM Biot-M-a-KAP1 antibody bound to AlphaLISA protein A acceptor bead, 0.5x protease inhibitor cocktail and 0.25x PerkinElmer lysis buffer. EnVision protocol for 1536-well AlphaScreen read (30ms excitation, 100ms read), about 10 min/plate.", "units": {"activation": "%"}, "values": [{"smiles": "CCN(CC)S(=O)(=O)c1cccc(N=Nc2c(O)n(CC)c(=S)n(CC)c2=O)c1", "Potency": "18.4 µM (active)"}, {"smiles": "CCN(CC)S(=O)(=O)c1ccc(C(=O)NC2CN3CCC2CC3)cc1", "note": "(stereo not drawn)", "activation": -4.35}, {"smiles": "Cc1nc2ccccc2c(=O)n1-c1ccc(F)cc1F", "activation": 33.3}, {"smiles": "O=C1Nc2ccccc2C1Cc1nc2ccccc2c(=O)n1-c1ccccc1", "note": "(stereo not drawn)", "activation": 16.9}, {"smiles": "Cc1cccc(N2C(=O)NC(=O)/C(=C\\C=C\\c3ccco3)C2=O)c1", "activation": 0}, {"smiles": "CN1CCN(c2ccc([N+](=O)[O-])c3no[n+]([O-])c23)CC1", "activation": 3.23}, {"smiles": "CC(C)c1ccc(-n2c(O)c(C=NC(CCS(C)=O)C(=O)O)c(=O)[nH]c2=S)cc1", "note": "(stereo not drawn)", "activation": -11.9}, {"smiles": "Cc1cc(O)c2c(c1)C(=O)C13C(=C2O)C(=O)[C@H]2[C@@H](O)[C@@H]1[C@H]1[C@H](O)[C@@H]3C(=O)C3=C(O)c4c(O)cc(C)cc4C(=O)C312", "note": "(stereo partly drawn)", "activation": 10.8}, {"smiles": "CC1(C)C[C@H]2C=C(C=O)[C@]3(C=O)C[C@]3(C)[C@H]2C1", "activation": -1.69}, {"smiles": "CCCCC(=O)N/N=C/c1c(O)n(CCC2=CCCCC2)c(=O)[nH]c1=O", "Potency": "14.6 µM (active)"}, {"smiles": "S=c1[nH]nc(Cn2c(-c3ccccn3)nc3ccccc32)n1-c1ccc2c(c1)OCCO2", "Potency": "41.2 µM (active)"}, {"smiles": "CN1CCCC(C(O)(c2ccccc2)c2ccccc2)C1", "note": "(stereo not drawn)", "activation": 18.6}, {"smiles": "CCN1C(=O)N(CC)C(=O)C2(Cc3ccccc3N3CCN(c4ccccc4)CC32)C1=O", "note": "(stereo not drawn)", "activation": -9.68}, {"smiles": "C/C=C/c1ccc2c(c1)OCO2", "activation": 58.1}, {"smiles": "Cc1ccc(C)c(NP(=O)(Oc2ccccc2)Oc2ccccc2)c1", "activation": 13.9}, {"smiles": "CCc1ccc(N2C(=O)NC(=O)/C(=C\\C=C\\c3ccco3)C2=O)cc1", "activation": -11}, {"smiles": "COC(=O)C1=C(c2ccc(OCc3ccccc3)cc2)C[C@@H]2CC[C@H]1N2C(=O)NCc1cccc(C(F)(F)F)c1", "Potency": "4.12 µM (active)"}, {"smiles": "Cc1ccc(-n2c(O)c(C=NCC3CCCO3)c(=O)[nH]c2=O)c(C)c1", "note": "(stereo not drawn)", "activation": 12.2}]}]}
